# Screening results deposited in PubChem BioAssay by several laboratories.
# NR2F2 inh: NR2F2 transcriptional activity inhibitors, primary screen, cell-based, luciferase reporter, HEK293T, luminescence | HEK293T NGFI-A luciferase reporter | inhibition, % at 8.6 µM | actives 0.7% (n = 370,000) | AID 686940, 2013;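 active = inhibition above a per-plate cutoff, mean inhibition of test wells between control levels plus 3 SD, cut at about 38% in these data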;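 also: cells cotransfected with COUP-TFII expression vector driving the NGFI-A reporter; 0% = median of COUP-TF2 test wells and 100% = reporter-only cells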
# Target sequence (P24468 whole entry, looked up): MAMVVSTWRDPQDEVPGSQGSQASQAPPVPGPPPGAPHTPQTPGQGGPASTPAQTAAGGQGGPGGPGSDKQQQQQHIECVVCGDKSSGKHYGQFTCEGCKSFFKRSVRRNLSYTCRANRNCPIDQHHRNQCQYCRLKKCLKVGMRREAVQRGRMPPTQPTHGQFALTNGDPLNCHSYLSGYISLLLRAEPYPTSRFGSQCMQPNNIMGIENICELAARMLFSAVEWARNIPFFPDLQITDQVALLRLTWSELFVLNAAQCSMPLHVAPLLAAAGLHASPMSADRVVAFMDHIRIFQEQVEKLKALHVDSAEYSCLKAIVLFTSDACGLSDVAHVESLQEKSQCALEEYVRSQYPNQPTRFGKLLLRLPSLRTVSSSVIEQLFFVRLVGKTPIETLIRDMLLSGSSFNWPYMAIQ
# Jurkat NFkB inh: inhibitors of induced NF-kB luciferase reporter, primary screen, TCR NF-kB activation inhibitor project, cell-based, luminescence, uHTS; Jurkat, PMA/ionomycin-induced NF-kB luciferase reporter; actives 0.53% (n = 330,000); inhibition, % at 4 µM; in the data active = inhibition above about 50%
# 697 NFkB inh: inhibitors of PMA/ionomycin-induced NF-kB reporter, 697 cells, primary screen, B-cell NF-kB inhibitor project, cell-based, luminescence, uHTS | 697 B-cell NF-kB luciferase reporter, 16 h | inhibition, % at 4 µM | actives 0.33% (n = 330,000); in the data active = inhibition above about 35%
# GalR3 antag: GalR3 antagonists in HEK293 cells, primary screen, cell-based, fluorescence readout. inhibition, % at 3 µM. AID 651719, 2012. actives 0.44% (n = 360,000). Galanin receptor type 3 (Homo sapiens), O60755. HEK293 GalR3-CNG cAMP membrane potential fluorescence; galR3 body fused to GalR1 C-terminus;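 active = inhibition above the screen-wide average plus 3 SD, cut at about 13% in these data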;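 also: forskolin and galanin both at EC90 stimulate the cells; cAMP rise reported by CNG channel membrane potential dye signal; 0% = forskolin plus galanin with DMSO and 100% = forskolin alone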
# Gli-Sufu block: Gli-Sufu pathway antagonists, primary screen, luciferase luminescence, Sufu-KO-LIGHT cells, uHTS | actives 0.74% (n = 340,000) | Sufu-KO-LIGHT fibroblasts, Gli luciferase reporter luminescence | inhibition, % at 5 µM;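 active = inhibition above about 55%, limit read from the data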;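 also: 0% = DMSO-treated cells and 100% = wells with medium but no cells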
# VP16 Luc counter: Gal4-VP16 luciferase reporter inhibitors, counter-screen for COUP-TFII antagonist project, cell-based, luminescence, HEK293. shares compounds with NR2F2 inh. inhibition, % at 8.5 µM. actives 25% (n = 2,500); in the data active = inhibition above about 13%
# NR2F2 inh conf: NR2F2 transcriptional activity inhibitors, confirmation, cell-based, luciferase reporter, HEK293, triplicate | shares compounds with NR2F2 inh | AID 687008, 2013 | HEK293 NGFI-A luciferase reporter, luminescence | inhibition, % at 8.5 µM | actives 45% (n = 2,500);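 active = mean inhibition over three repeats above a set limit taken from the earlier primary screen, cut at about 38% in these data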;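 also: 100% = cells given the luciferase reporter alone without the COUP-TF2 vector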
# An asterisk follows results filed as active; x = not tested or not shown; ! = not active in a repeat. Compounds with a hit are over-represented: about 2% of the library has one in this group of screens.
SMILES,NR2F2 inh,Jurkat NFkB inh,697 NFkB inh,GalR3 antag,Gli-Sufu block,VP16 Luc counter,NR2F2 inh conf
COc1ccc(-c2coc3c(C(=O)NCc4ccc(F)c(F)c4)cccc23)c(C)c1,47.2*,x,x,-7.8,x,6.6,27.7
CSc1ccc(-c2cnc(N3CCC(C(N)=O)CC3)s2)cc1,-56.3,x,x,x,x,x,x
CC(=O)OC1CCC2(C)C(CCC3C4CC=C(C(C)=O)C4(C)OC(=O)CC32)C1 (stereo not given),57.2*,x,x,2.3,x,37.4*,44.2*
COc1ccc(C2CCC3(CCC(=O)N3CCOC(=O)NCc3ccc(Cl)cc3)CC2)cc1 (stereo not given),40.1*,x,x,x,x,1.8,16.1
O=C(CCCN1C(=O)/C(=C\c2ccccc2)SC1=S)Nc1ccc(C(=O)O)cc1,0.7,-10.5,18.9,-2.6,27.6,x,x
Cn1cnc([N+](=O)[O-])c1NC(C)(C)C,5.4,-7.5,4.4,4.4,5.3,x,x
CC(=O)c1c(-c2ccc(Cl)cc2)c2ccccc2[nH]c1=O,2.7,6.9,2.5,-5.7,6.3,x,x
Nc1cc(S(=O)(=O)c2ccc(N3CCCCC3)c(N)c2)ccc1N1CCCCC1,42.5*,x,x,-9.2,x,5.4,22.1
O=C(OCCN1CCCC12CCC(c1ccccc1)CC2)c1ccccc1 (stereo not given),1.5,x,x,x,x,x,x
CN(C)C(=O)c1cccc(-c2cnc3c(NC=O)cc(-c4cccc(C(F)(F)F)c4)cn23)c1,46.0*,x,x,-5.4,x,0.3,-19.4
Cc1ccnc(OC(C(=O)O)C(OCc2ccccc2)(c2ccccc2)c2ccc(C(F)(F)F)cc2)n1 (stereo not given),46.9*,2.8,-34.3,-1.5,9.7,6.0,14.3
Nc1[nH]c(C(=O)c2ccc(Br)cc2)c(-c2ccc(Br)cc2)c1C(=O)N1CCCCC1,15.1,x,x,x,x,x,x
COc1ccc(C=Nn2c(-c3ccc(F)cc3)n[nH]c2=S)c(OC)c1OC,-15.9,x,x,x,x,x,x
COc1ccc(S[C@]2(C(=O)N3CCN(c4ncccn4)CC3)CC(=O)N(c3ccc(Cl)cc3)[C@@H]2c2ccc(OC)cc2)cc1,-3.0,x,x,x,x,x,x
O=C(c1ccncc1)c1ccc(N2CCN(C3CC(=O)N(Cc4cccs4)C3=O)CC2)cc1 (stereo not given),38.3*,7.3,-18.6,-5.8,-1.9,3.1,23.1
CC(=O)C1=NN(c2ccccc2)C(c2ccc3c(c2)OCO3)N1c1ccccc1 (stereo not given),-6.0,-18.5,-0.2,-5.2,14.3,x,x
CCOC(=O)c1ccc(NC(=O)CSc2nnc(-c3cc(-c4ccccc4)n[nH]3)n2N)cc1,-14.5,x,x,x,x,x,x
Cn1c2ccccc2c(=O)c2cc(C#CC3(O)CCCCC3)ccc21,44.8*,-81.3,-151.8,-4.7,-1.7,-67.3,37.7*
C=CCc1cccc2cc(C(=O)Nc3ccccc3C(=O)O)c(=O)oc12,40.7*,x,x,-9.6,-16.1,-8.2,47.0*
CCOc1cc2c(cc1/C=C(/C#N)c1ccc(C(=O)O)cc1)OCO2,-1.3,11.5,-6.4,0.6,0.8,x,x
CC(C)(C)c1ccc(C(=O)NC(=S)Nc2nc3c(s2)CCCC3)cc1,48.9*,-18.6,-106.7,-2.5,30.0,-24.2,36.9
O=C(Nc1cccc(O)c1)c1cc(-c2ccccc2Cl)on1,60.5*,-51.1,-19.5,-7.8,-28.7,-11.9,10.1
NC[C@H](Cc1ccccc1)NCCCCC1CCCCC1,12.3,5.6,-5.2,-2.3,-5.5,x,x
COc1ccc(C(=O)Nc2ccc(C)cn2)c(OC)c1,54.9*,3.1,-111.8,-5.3,-6.8,13.8*,28.4
CN1Cc2sc(NC(=S)NC(=O)c3ccccc3)c(C#N)c2CC1(C)C,40.0*,38.7,-21.0,1.7,60.1*,6.8,69.4*
